Experimental data taken from publication PMC7862700, “An all-to-all approach to the identification of sequence-specific readers for epigenetic DNA modifications on cytosine”.

Legend:
Assay in all cases: DAPPL (digital affinity profiling via proximity ligation, sequencing); 10 mM Tris-HCl pH 7.5, 50 mM NaCl, 1 mM DTT, 4% glycerol, room temperature, 30 min; GST-TFs on glutathione beads, 16-mer random dsDNA library, 0.1% formaldehyde crosslink after washing; high values mean tight binding
Conditions in all cases: protein: recombinant; tags: N-terminal GST; dsDNA, one strand shown
ELK1 = molecular target: T1, ELK1 (Homo sapiens, UniProt P19419 1-428)
T1 sequence: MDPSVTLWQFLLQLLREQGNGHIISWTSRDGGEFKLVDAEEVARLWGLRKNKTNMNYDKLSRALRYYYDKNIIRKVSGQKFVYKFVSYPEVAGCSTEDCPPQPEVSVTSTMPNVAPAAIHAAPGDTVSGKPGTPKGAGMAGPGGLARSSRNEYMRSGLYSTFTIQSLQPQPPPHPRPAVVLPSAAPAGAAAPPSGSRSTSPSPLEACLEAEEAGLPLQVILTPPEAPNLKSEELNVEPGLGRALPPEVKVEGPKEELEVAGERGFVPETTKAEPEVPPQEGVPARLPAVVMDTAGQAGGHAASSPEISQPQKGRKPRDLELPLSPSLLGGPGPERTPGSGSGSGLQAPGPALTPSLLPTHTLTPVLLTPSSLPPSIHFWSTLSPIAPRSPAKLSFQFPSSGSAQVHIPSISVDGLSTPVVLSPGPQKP
How it was run: (§1)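 Pools were built from human transcription factors expressed in yeast as GST fusions, captured on glutathione beads and DNA-barcoded, along with a tag-only sample. Incubation with 200 nmole of a 16-mer random double-stranded DNA library lasted 30 min at room temperature in Tris/NaCl/DTT/glycerol buffer, and was followed by washing, 0.1% formaldehyde crosslinking, proximity ligation, PCR amplification and Illumina NextSeq500 sequencing. Binding signal is the quotient of each hexamer's read frequency for a factor and its frequency for the tag-only sample.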

GABPA = molecular target: T2, GABPA (Homo sapiens, UniProt Q06546 1-454)
T2 sequence: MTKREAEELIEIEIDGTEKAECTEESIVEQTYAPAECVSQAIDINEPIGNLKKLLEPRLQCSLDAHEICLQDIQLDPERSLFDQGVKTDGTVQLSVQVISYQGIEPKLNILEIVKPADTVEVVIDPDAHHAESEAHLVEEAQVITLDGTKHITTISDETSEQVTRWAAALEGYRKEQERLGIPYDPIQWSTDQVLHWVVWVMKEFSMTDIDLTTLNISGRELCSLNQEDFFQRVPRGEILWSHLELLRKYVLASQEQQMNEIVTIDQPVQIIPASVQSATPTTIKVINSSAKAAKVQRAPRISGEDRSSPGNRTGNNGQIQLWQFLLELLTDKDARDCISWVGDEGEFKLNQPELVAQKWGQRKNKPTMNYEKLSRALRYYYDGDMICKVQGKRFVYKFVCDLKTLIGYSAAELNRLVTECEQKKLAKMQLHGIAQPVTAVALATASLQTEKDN
How it was run: as §1

ERG = molecular target: T3, ERG (Homo sapiens, UniProt P11308 1-479)
T3 sequence: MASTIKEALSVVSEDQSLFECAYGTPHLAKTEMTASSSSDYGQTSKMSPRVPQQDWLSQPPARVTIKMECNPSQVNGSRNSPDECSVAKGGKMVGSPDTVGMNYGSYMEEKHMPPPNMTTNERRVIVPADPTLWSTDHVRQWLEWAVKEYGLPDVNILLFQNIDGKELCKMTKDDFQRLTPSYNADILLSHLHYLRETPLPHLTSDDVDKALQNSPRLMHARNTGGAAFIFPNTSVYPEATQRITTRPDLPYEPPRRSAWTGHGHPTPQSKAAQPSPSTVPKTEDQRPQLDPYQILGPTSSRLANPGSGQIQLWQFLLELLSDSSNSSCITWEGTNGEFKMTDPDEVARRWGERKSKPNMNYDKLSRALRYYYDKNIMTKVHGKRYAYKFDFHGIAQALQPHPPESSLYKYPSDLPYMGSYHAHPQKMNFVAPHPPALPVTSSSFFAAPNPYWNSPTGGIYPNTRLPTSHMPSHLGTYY
How it was run: as §1

ELF1 = ELF1 (Homo sapiens, UniProt P32519 1-619)
How it was run: as §1

EHF = molecular target: T4, EHF (Homo sapiens, UniProt Q9NZC4 1-300)
T4 sequence: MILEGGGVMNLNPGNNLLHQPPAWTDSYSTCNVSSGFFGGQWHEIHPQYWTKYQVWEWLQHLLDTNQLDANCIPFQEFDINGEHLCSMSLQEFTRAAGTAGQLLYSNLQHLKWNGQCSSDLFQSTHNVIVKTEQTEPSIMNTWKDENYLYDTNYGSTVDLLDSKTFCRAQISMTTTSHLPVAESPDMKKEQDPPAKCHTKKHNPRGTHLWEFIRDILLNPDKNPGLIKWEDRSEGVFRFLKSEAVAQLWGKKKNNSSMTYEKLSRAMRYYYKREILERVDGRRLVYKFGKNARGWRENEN
How it was run: as §1

SPI1 = SPI1 (Homo sapiens, UniProt P17947 1-270)
How it was run: as §1

SPIB = SPIB (Homo sapiens, UniProt Q01892 1-262)
How it was run: as §1

FEV = molecular target: T5, FEV (Homo sapiens, UniProt Q99581 1-238)
T5 sequence: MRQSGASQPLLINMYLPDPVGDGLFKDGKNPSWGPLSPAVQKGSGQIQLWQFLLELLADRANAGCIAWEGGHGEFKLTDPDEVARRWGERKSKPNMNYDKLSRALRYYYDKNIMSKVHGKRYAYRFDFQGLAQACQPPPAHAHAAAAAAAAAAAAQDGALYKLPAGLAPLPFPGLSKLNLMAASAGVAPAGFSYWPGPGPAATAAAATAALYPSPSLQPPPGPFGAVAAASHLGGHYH
How it was run: as §1

ETV5 = ETV5 (Homo sapiens, UniProt P41161 1-510)
How it was run: as §1

ELF4 = ELF4 (Homo sapiens, UniProt Q99607 1-663)
How it was run: as §1

ELK4 = molecular target: T6, ELK4 (Homo sapiens, UniProt P28324-2 1-405)
T6 sequence: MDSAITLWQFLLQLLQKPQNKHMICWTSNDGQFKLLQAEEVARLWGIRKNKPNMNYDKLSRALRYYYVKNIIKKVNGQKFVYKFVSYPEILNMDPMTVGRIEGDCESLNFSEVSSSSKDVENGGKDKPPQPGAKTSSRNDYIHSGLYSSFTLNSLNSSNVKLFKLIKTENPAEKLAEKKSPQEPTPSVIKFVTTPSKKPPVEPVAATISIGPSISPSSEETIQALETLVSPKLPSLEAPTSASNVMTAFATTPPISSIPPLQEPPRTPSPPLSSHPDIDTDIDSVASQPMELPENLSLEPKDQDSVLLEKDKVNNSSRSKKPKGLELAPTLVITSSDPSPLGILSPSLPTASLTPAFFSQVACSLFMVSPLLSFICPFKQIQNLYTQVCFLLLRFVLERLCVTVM
How it was run: as §1

ELF3 = molecular target: T7, ELF3 (Homo sapiens, UniProt P78545 1-371)
T7 sequence: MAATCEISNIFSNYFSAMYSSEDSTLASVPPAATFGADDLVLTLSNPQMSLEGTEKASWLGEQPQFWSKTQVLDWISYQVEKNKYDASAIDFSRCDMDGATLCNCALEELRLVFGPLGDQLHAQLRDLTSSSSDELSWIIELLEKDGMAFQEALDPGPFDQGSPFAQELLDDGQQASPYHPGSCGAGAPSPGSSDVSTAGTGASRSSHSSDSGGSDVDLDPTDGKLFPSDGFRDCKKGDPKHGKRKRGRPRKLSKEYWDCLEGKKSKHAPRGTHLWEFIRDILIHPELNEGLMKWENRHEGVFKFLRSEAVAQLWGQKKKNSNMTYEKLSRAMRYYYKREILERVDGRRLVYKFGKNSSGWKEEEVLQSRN
How it was run: as §1

ETV1 = ETV1 (Homo sapiens, UniProt P50549 1-477)
How it was run: as §1

ERF = molecular target: T8, ERF (Homo sapiens, UniProt P50548 1-548)
T8 sequence: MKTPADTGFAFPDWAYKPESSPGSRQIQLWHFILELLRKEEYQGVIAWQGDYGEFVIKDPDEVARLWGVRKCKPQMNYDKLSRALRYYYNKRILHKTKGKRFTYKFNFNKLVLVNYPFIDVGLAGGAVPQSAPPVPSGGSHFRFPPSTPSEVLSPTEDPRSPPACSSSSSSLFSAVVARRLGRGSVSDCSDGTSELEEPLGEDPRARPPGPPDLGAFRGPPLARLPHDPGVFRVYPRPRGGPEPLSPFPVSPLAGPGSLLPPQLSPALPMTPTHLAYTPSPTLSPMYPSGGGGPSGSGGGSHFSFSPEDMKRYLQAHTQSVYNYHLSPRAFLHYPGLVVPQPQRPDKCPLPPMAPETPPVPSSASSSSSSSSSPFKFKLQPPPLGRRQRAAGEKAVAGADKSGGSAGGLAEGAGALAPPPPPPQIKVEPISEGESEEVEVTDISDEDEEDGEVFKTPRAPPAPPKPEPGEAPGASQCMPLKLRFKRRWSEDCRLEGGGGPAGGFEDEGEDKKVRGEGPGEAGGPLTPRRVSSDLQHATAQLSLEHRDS
How it was run: as §1

ETV3L = molecular target: T9, ETV3L (Homo sapiens, UniProt Q6ZN32 1-361)
T9 sequence: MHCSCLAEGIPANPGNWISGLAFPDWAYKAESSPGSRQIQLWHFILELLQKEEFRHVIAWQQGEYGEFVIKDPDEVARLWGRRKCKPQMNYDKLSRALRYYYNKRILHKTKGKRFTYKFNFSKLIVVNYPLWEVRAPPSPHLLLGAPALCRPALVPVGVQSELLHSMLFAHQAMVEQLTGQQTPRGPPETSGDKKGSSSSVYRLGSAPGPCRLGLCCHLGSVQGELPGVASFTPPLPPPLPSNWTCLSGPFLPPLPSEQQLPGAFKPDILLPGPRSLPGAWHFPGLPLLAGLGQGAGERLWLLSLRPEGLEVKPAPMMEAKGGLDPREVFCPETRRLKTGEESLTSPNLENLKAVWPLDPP
How it was run: as §1

ETS2 = molecular target: T10, ETS2 (Homo sapiens, UniProt P15036 1-469)
T10 sequence: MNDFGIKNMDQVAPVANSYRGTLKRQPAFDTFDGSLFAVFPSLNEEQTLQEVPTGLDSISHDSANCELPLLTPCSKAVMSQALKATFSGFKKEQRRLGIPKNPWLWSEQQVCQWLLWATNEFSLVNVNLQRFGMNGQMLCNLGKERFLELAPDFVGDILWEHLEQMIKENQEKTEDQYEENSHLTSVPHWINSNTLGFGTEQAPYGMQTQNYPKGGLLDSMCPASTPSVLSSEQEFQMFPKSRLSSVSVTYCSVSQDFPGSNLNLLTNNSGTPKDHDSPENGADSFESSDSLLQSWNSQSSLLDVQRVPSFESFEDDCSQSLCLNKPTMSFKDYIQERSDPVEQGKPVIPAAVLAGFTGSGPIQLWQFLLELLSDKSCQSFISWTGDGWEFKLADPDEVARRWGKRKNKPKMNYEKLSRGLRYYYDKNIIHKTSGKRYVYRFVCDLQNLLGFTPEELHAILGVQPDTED
How it was run: as §1

SPDEF = molecular target: T11, SPDEF (Homo sapiens, UniProt O95238 1-335)
T11 sequence: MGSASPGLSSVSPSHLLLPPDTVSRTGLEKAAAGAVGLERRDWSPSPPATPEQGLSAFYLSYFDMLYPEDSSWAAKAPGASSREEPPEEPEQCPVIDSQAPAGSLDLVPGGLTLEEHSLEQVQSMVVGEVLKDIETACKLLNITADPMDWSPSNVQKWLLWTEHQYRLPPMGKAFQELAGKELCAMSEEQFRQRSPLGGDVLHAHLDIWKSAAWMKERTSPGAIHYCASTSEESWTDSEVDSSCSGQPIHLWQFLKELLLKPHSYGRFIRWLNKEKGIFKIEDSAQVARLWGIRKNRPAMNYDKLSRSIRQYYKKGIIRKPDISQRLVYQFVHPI
How it was run: as §1

ETV7 = molecular target: T12, ETV7 (Homo sapiens, UniProt Q9Y603 1-341)
T12 sequence: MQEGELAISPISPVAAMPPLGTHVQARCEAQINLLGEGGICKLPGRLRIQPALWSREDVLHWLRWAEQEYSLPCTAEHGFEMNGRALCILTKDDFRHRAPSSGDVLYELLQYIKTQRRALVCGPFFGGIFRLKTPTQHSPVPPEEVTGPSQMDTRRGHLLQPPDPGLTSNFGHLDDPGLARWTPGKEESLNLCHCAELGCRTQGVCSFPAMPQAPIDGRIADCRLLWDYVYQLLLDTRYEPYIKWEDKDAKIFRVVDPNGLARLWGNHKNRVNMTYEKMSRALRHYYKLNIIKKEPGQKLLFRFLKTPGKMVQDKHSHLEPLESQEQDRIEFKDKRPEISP
How it was run: as §1

ETV3 = molecular target: T13, ETV3 (Homo sapiens, UniProt P41162-2 1-143)
T13 sequence: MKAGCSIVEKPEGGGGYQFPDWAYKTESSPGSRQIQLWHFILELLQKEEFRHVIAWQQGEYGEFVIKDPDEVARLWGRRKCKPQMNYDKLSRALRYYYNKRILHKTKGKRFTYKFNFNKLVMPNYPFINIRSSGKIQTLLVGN
How it was run: as §1

ETV6 = ETV6 (Homo sapiens, UniProt P41212 1-452)
How it was run: as §1

ETV6, sequence (P41212 whole entry): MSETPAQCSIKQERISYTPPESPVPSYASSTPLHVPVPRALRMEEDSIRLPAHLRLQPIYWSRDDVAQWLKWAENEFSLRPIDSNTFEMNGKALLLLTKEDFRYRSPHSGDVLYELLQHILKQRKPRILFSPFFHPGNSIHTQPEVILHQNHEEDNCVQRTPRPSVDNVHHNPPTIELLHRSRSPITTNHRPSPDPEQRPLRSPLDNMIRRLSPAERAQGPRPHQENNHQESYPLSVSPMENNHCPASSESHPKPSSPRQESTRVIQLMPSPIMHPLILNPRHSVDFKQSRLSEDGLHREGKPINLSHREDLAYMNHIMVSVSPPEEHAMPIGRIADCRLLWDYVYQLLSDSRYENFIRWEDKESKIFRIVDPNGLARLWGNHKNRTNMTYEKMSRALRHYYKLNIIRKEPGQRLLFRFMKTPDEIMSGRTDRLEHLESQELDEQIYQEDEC
SPIB, sequence (Q01892 whole entry): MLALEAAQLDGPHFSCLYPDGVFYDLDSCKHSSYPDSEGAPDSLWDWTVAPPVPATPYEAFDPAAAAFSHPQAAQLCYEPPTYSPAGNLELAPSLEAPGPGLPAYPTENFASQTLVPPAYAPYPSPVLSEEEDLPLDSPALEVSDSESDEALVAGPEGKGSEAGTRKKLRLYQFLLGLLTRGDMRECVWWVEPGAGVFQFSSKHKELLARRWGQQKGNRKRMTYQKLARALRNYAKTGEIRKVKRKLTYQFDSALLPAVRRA
ELF1, sequence (P32519 whole entry): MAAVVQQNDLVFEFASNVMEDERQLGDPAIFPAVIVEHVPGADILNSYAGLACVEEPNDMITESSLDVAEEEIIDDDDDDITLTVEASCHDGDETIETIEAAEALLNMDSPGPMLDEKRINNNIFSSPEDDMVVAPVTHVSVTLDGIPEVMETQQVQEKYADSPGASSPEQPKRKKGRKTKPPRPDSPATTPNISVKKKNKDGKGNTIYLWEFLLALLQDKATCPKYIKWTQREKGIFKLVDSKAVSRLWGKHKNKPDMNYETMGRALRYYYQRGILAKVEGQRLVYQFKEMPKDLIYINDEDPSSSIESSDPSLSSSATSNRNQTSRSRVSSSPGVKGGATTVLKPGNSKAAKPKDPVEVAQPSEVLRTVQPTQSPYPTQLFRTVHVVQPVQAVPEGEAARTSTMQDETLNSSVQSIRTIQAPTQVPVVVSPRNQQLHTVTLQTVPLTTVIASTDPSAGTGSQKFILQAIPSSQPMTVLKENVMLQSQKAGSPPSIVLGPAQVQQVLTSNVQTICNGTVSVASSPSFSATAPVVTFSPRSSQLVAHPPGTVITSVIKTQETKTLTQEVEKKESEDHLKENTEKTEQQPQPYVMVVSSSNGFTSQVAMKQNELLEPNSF
ETV1, sequence (P50549 whole entry): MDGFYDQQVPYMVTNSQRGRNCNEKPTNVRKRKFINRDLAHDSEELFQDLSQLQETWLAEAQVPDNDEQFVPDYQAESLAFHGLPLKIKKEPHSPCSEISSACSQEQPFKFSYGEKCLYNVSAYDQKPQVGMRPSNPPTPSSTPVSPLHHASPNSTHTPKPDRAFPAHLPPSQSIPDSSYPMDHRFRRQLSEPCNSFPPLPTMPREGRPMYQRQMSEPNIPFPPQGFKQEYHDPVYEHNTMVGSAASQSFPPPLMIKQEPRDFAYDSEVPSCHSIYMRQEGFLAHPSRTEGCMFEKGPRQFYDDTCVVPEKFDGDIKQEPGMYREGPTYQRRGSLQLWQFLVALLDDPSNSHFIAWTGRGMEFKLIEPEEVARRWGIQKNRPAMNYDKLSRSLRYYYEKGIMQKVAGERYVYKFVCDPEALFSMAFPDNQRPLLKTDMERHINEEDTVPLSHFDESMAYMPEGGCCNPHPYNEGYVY
ELF4, sequence (Q99607 whole entry): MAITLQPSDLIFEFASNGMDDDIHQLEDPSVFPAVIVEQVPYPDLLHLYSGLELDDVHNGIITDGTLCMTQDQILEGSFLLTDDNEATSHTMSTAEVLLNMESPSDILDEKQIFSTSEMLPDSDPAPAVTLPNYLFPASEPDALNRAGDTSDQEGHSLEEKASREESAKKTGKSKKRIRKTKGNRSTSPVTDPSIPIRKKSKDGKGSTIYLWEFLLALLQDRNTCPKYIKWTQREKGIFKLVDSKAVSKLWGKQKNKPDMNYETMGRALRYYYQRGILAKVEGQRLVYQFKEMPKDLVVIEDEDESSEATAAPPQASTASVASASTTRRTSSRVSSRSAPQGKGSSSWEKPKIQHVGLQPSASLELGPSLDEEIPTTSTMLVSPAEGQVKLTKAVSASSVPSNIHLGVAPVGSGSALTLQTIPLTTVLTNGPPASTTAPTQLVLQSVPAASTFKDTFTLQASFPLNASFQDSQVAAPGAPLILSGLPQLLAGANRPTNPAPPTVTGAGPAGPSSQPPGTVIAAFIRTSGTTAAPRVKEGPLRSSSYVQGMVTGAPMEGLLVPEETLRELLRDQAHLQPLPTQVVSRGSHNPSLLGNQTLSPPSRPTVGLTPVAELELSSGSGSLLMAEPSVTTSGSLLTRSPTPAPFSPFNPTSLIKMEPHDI
ETV5, sequence (P41161 whole entry): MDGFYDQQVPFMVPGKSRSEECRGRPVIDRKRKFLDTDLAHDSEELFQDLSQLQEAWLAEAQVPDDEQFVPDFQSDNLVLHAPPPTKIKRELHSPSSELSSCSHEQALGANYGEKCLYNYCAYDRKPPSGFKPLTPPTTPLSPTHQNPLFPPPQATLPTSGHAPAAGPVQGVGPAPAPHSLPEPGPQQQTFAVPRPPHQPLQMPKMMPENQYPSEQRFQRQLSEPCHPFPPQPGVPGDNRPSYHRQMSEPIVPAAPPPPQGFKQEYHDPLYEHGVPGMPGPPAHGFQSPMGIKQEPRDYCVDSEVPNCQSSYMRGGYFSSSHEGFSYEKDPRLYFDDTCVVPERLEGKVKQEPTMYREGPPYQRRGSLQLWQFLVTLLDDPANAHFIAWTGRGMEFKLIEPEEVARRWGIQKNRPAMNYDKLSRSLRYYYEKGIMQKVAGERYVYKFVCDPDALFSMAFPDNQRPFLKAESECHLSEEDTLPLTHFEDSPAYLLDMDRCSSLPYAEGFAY

With CCCAAA the binding signal (ELK1) was 1.15 fold enrichment (6-mer frequency, TF over GST control), the binding signal (GABPA) was 1.17 fold enrichment (6-mer frequency, TF over GST control) and the binding signal (ERG) was 1.13 fold enrichment (6-mer frequency, TF over GST control). For the same sequence, the binding signal (ELF1) was 1.18 fold enrichment (6-mer frequency, TF over GST control), the binding signal (EHF) was 1.12 fold enrichment (6-mer frequency, TF over GST control) and the binding signal (SPI1) was 1.15 fold enrichment (6-mer frequency, TF over GST control). For the same sequence, the binding signal (SPIB) was 1.14 fold enrichment (6-mer frequency, TF over GST control), the binding signal (FEV) was 1.08 fold enrichment (6-mer frequency, TF over GST control) and the binding signal (ETV5) was 1.07 fold enrichment (6-mer frequency, TF over GST control). For the same sequence, the binding signal (ELF4) was 1.17 fold enrichment (6-mer frequency, TF over GST control), the binding signal (ELK4) was 1.06 fold enrichment (6-mer frequency, TF over GST control) and the binding signal (ELF3) was 1.2 fold enrichment (6-mer frequency, TF over GST control). The binding signal (ETV1) was 1.08 fold enrichment (6-mer frequency, TF over GST control), the binding signal (ERF) was 1.11 fold enrichment (6-mer frequency, TF over GST control) and the binding signal (ETV3L) was 1.12 fold enrichment (6-mer frequency, TF over GST control). The binding signal (ETS2) was 1.02 fold enrichment (6-mer frequency, TF over GST control), the binding signal (SPDEF) was 1.06 fold enrichment (6-mer frequency, TF over GST control) and the binding signal (ETV7) was 1.09 fold enrichment (6-mer frequency, TF over GST control). For the same sequence, the binding signal (ETV3) was 1.02 fold enrichment (6-mer frequency, TF over GST control) and the binding signal (ETV6) was 1.1 fold enrichment (6-mer frequency, TF over GST control).
